Bioassay records deposited in PubChem BioAssay by several laboratories.
An excerpt weighted towards active compounds, which were near 2.6% of everything screened.
Platelet DG rel = inhibitors of platelet dense granule secretion, primary screen, cell-based, MLPCN, human platelets; AID 1663, 2009; 0.22% of 300,000 active; inhibition, %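 (compounds screened at 7.5 µM in platelet-rich plasma)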; human platelet-rich plasma, SFLLRN dense granule ATP release, luminescence;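 active = mean replicate score, as percent of positive control, at or above 50; inconclusive = mean below 50 but at least one replicate at or above 50; inactive = mean and every replicate below 50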
Exocytosis inh = LAMP-1 surface exposure blockers, TALL-104 cells – cell-based, flow cytometry, MLPCN library, primary screen; TALL-104 LAMP-1 surface exposure; cells stimulated with thapsigargin and PMA; inhibition, % at 10 µM; 0.66% of 360,000 active; AID 651702, 2012;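 active = inhibition above about 55%, limit read from the data; inconclusive = no clear call, values can overlap the other calls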
M18AAP inhibitor = PfM18AAP inhibitors, malaria aminopeptidase, primary screen, biochemical, QFRET, recombinant enzyme; H-Glu-NHMec fluorogenic cleavage; inhibition, % at 7.35 µM; 1.2% of 290,000 active; M18 aspartyl aminopeptidase (Plasmodium falciparum 3D7);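 active = inhibition above the campaign mean inhibition over all tested compounds plus 3 SD, cut at about 28% in these data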;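 note: 0% = plate median of test compound wells and 100% = 2 mM ZnCl2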
ABHD5-PLIN5 inh = ABHD5-PLIN5 interaction inhibitors, primary screen, cell lysate, split luciferase complementation, luminescence. 0.78% of 360,000 active. AID 602281, 2012. Split G. princeps luciferase complementation, 4 h. Perilipin-5 (Homo sapiens) + 1-acylglycerol-3-phosphate O-acyltransferase ABHD5 (Homo …. inhibition, % at 4 µM;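 active = inhibition above the mean inhibition across every tested compound plus 3 SD, cut at about 22% in these data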;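 note: 0% = DMSO only wells and the 100% control is not disclosed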
Rce1 inhib = yeast Rce1p protease inhibitors, primary screen, biochemical, fluorescence, cell-free homogeneous | CAAX prenyl protease 2 (Saccharomyces cerevisiae (strain ATCC 204508 / S288c)), Q03530 | yeast membranes, quenched prenylated peptide cleavage fluorescence | calls only | 0.27% of 290,000 active | AID 2563, 2010;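 active = fall in fluorescence gain of 50% or more versus controls, with final raw signal at or below 3038400; inconclusive = same 50% fall but final raw signal above 3038400; inactive = fall in fluorescence gain under 50%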;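 note: plate controls were neutral control wells for no effect and wells lacking membranes for full effect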
Target sequence (Q03530 whole entry, looked up): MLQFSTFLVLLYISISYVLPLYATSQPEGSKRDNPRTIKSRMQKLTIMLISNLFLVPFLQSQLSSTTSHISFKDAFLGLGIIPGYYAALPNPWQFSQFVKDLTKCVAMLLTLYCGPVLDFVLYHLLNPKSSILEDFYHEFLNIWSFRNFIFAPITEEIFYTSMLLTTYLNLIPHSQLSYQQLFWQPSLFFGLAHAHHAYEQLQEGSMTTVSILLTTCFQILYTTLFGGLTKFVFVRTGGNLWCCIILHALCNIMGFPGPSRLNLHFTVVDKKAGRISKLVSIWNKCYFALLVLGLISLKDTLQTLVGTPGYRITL
The depositor's hits bear a star; ! = a repeat was not active.

Results for CCCCn1[nH]c(-c2ccccc2)cc1=O ?
Platelet DG rel: 3; Exocytosis inh: 3; M18AAP inhibitor: 30*; ABHD5-PLIN5 inh: -27; Rce1 inhib: inactive

What do the screens show for `O=c1[nH]c2cc3c(cc2cc1CN(Cc1ccccc1)Cc1nnnn1Cc1ccco1)OCCO3`?
Platelet DG rel: 8; Exocytosis inh: -2; M18AAP inhibitor: 30*; ABHD5-PLIN5 inh: 34*; Rce1 inhib: inactive

Results for O=C(NCC(=O)N1CCCCCCC1)c1ccco1 ?
Exocytosis inh: -4; ABHD5-PLIN5 inh: -5

How did CCc1ccc(OCCCC(=O)NCc2ccco2)cc1 do in these assays?
Platelet DG rel: 1; Exocytosis inh: -10; M18AAP inhibitor: 4; ABHD5-PLIN5 inh: 0; Rce1 inhib: inactive

What do the screens show for `CCc1ccc2[nH]c(=O)c(C(c3nnnn3CCOC)N3CCN(c4ccc(F)cc4)CC3)cc2c1` (configuration not stated)?
Platelet DG rel: -2; Exocytosis inh: -2; M18AAP inhibitor: -3; ABHD5-PLIN5 inh: 0; Rce1 inhib: inactive

How did O=C(NNS(=O)(=O)c1ccc(Br)cc1)c1csnn1 do in these assays?
Exocytosis inh: 2; M18AAP inhibitor: 30*; ABHD5-PLIN5 inh: 8

Results for Cc1ccc(C(=O)O/N=C(\N)c2ccccn2)cc1 ?
Platelet DG rel: 104*; Exocytosis inh: -10; M18AAP inhibitor: 6; ABHD5-PLIN5 inh: 1; Rce1 inhib: inactive

Results for CCN1CCc2nc(N)sc2C1 ?
Platelet DG rel: 2; Exocytosis inh: -2; M18AAP inhibitor: 44*; ABHD5-PLIN5 inh: -1; Rce1 inhib: inactive

How did CC1(C)CC(=O)C2=C(C1)OC(N)=C(C#N)C2C#Cc1ccccc1 (configuration not stated) do in these assays?
Platelet DG rel: 6; Exocytosis inh: 9; M18AAP inhibitor: 5; ABHD5-PLIN5 inh: 6; Rce1 inhib: inactive

How did CCOc1ccc2c(c1)nc(SCC(=O)c1cccs1)n2C do in these assays?
Platelet DG rel: -1; Exocytosis inh: 2; M18AAP inhibitor: 8; ABHD5-PLIN5 inh: 3; Rce1 inhib: inactive

How did Cc1onc(-c2ccccc2)c1C(=O)OCCOc1cccc(Cl)c1 do in these assays?
Platelet DG rel: 25; Exocytosis inh: 18; M18AAP inhibitor: 1; ABHD5-PLIN5 inh: 9; Rce1 inhib: inactive

What do the screens show for `O=C(CN1C(=O)C(=O)c2ccccc21)c1ccccc1`?
Platelet DG rel: -3; Exocytosis inh: 25; M18AAP inhibitor: 7; ABHD5-PLIN5 inh: -5; Rce1 inhib: inactive

How did CCN1CCN(Cc2ccc(NC(=O)c3ccc(C)c(NC(=O)C(=O)c4c[nH]c5ccccc45)c3)cc2C(F)(F)F)CC1 do in these assays?
Platelet DG rel: -1; Exocytosis inh: 4; M18AAP inhibitor: 6; ABHD5-PLIN5 inh: 30*!; Rce1 inhib: inactive

Results for O=C(NC1CCCCC1)C(c1ccncc1)N(Cc1ccccc1)C(=O)c1ccc(-c2ccccc2)[nH]1 (configuration not stated) ?
Platelet DG rel: 0; Exocytosis inh: 3; M18AAP inhibitor: -1; ABHD5-PLIN5 inh: 18; Rce1 inhib: inactive

What do the screens show for `COc1cc(C2Nc3cccc4cccc(c34)N2)cc(OC)c1OC(C)=O`?
Platelet DG rel: -1; Exocytosis inh: 7; M18AAP inhibitor: 5; ABHD5-PLIN5 inh: 2; Rce1 inhib: inactive

Results for CCn1c(=O)n(CC)c2cc(N3CCCC3)c(NC(=O)c3cccc(Cl)c3)cc21 ?
Platelet DG rel: 2; Exocytosis inh: 2; M18AAP inhibitor: 32*; ABHD5-PLIN5 inh: -7; Rce1 inhib: inactive

Results for Cc1cc(C)c(C)c(S(=O)(=O)N2CCC(C(=O)NNC(=O)c3ccccc3O)CC2)c1C ?
Platelet DG rel: -6; Exocytosis inh: -6; ABHD5-PLIN5 inh: -6; Rce1 inhib: inactive

Results for O=C(/C=C/c1cccc(Cl)c1)NCc1cccs1 ?
Platelet DG rel: -3; Exocytosis inh: -4; M18AAP inhibitor: 6; ABHD5-PLIN5 inh: 2; Rce1 inhib: inactive

How did COc1ccc(/C=N/NC(=S)NCCc2ccccc2)cc1 do in these assays?
Platelet DG rel: 8; Exocytosis inh: 64*; M18AAP inhibitor: -2; ABHD5-PLIN5 inh: -17; Rce1 inhib: inactive

What do the screens show for `O=c1oc(Nc2ccc(F)cc2)nc2ccccc12`?
Platelet DG rel: 70*; Exocytosis inh: 0; M18AAP inhibitor: 0; ABHD5-PLIN5 inh: 5; Rce1 inhib: inactive

How did CCOC(=O)c1c(C)[nH]c(C)c1C(=O)COC(=O)c1cc2ccccc2cc1O do in these assays?
Platelet DG rel: 8; Exocytosis inh: 0; M18AAP inhibitor: 53*; ABHD5-PLIN5 inh: -2; Rce1 inhib: inactive

Results for CCN(Cc1ccccc1)c1ccc(/C=N/N=C(N)N)cc1 ?
Platelet DG rel: -1; Exocytosis inh: 5; M18AAP inhibitor: 2; ABHD5-PLIN5 inh: 13; Rce1 inhib: active

How did CCCCNC(=O)c1nc(-c2cnc(C)cn2)oc1-c1ccc(Cl)cc1 do in these assays?
Exocytosis inh: -1; ABHD5-PLIN5 inh: -2

How did FC(F)(F)c1ccccc1NC(=S)Nc1cccc2cnccc12 do in these assays?
Exocytosis inh: 2; M18AAP inhibitor: 7; ABHD5-PLIN5 inh: -25

What do the screens show for `COc1ccc(-n2nc(C(=O)NCC(=O)N(C)Cc3ccccc3)c3ccccc3c2=O)cc1`?
Platelet DG rel: 0; Exocytosis inh: -3; M18AAP inhibitor: 3; ABHD5-PLIN5 inh: 8; Rce1 inhib: active

What do the screens show for `COc1ccc(-c2oc(NC(=O)CCl)c(C#N)c2-c2ccc(OC)cc2)cc1`?
Platelet DG rel: 4; Exocytosis inh: 3; M18AAP inhibitor: -4; ABHD5-PLIN5 inh: 6; Rce1 inhib: inactive

What do the screens show for `CCOC(=O)c1sc(N=NC2=C(O)CC(C)(C)CC2=O)c(C(=O)OCC)c1C`?
Platelet DG rel: 60*; Exocytosis inh: 0; M18AAP inhibitor: -4; ABHD5-PLIN5 inh: -3; Rce1 inhib: inactive

What do the screens show for `CN(CC(=O)Nc1ccc(Cl)c(C(F)(F)F)c1)C(=O)Cn1cc([N+](=O)[O-])ccc1=O`?
Exocytosis inh: 14; ABHD5-PLIN5 inh: -1

What do the screens show for `N=C(N)c1ccc(/C=C/c2ccc(C(=N)N)cc2O)cc1`?
Platelet DG rel: 10; Exocytosis inh: -5; M18AAP inhibitor: -15; ABHD5-PLIN5 inh: -2; Rce1 inhib: active

How did Cc1cc(-c2ccccc2)n2nc(C)c(C#N)c2n1 do in these assays?
Platelet DG rel: -1; Exocytosis inh: 4; M18AAP inhibitor: 1; ABHD5-PLIN5 inh: -6; Rce1 inhib: active
